HPGD block: inhibitors of human 15-hydroxyprostaglandin dehydrogenase (HPGD); Potency, µM, without a hit: at the top dose activity change, negative = inhibition, actives largely listed as inhibitors; purified HPGD, NADH fluorescence kinetic, PGE2 substrate; actives 4.3% (n = 150,000); P15428; note: potency is the fitted concentration of half-maximal effect
Target sequence (P15428 whole entry, looked up): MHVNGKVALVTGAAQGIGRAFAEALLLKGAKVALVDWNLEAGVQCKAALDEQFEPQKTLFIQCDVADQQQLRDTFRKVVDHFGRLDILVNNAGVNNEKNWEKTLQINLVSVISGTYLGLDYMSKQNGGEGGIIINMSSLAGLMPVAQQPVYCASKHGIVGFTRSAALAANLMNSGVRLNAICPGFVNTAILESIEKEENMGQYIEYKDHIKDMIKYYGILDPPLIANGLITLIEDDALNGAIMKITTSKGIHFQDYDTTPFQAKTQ
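NADH formation kinetics: reaction with 30 uM PGE2 and 1 mM NAD+ (final), 20 nM enzyme, Tris-HCl pH 8 with Tween 20, after 15 min compound preincubation at room temperature. Fluorescence change, last versus first of five reads.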
IMPase Li inh: membrane-permeable IMPase blocker, potentiated with lithium | Potency, µM (highest dose often 59.4 µM), for inactives: at the highest dose activity, negative = IMPase inhibition, usual class: inhibitors | actives 0.35% (n = 210,000) | CHO-M1 cells, IP1 TR-FRET (IP-One), carbachol + lithium; active = well fitted inhibition curve with a large enough effect; inconclusive = small, poorly fitted or top-dose-only effect; inactive = no such curve, though single readings can be large or run the other way;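 note: IP1 builds up when IMPase is blocked and the TR-FRET signal falls; potency is the fitted concentration of half-maximal effect; plate controls were basal vehicle for no effect and high inhibitor control for full effect; nearly all actives have a fitted effect of over 50% in size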
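CHO cells stably expressing M1 receptor (2000/well) were cultured 16–30 h, then exposed to compounds with a small lithium addition for 30 min at 37C. IP1 was measured by TR-FRET competition; AC50 from Hill fits.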
ALDH1A1 block: blocks purified human ALDH1A1 activity; Purified ALDH1A1, NADH fluorescence, propionaldehyde substrate; actives 7.3% (n = 220,000); Potency, µM (doses to about 75.3 µM), inactives show at the highest dose activity, negative = inhibition, actives largely listed as inhibitors;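 note: potency is the fitted concentration of half-maximal effect; plate controls were no enzyme wells and a reference inhibitor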
Target sequence (P00352 whole entry, looked up): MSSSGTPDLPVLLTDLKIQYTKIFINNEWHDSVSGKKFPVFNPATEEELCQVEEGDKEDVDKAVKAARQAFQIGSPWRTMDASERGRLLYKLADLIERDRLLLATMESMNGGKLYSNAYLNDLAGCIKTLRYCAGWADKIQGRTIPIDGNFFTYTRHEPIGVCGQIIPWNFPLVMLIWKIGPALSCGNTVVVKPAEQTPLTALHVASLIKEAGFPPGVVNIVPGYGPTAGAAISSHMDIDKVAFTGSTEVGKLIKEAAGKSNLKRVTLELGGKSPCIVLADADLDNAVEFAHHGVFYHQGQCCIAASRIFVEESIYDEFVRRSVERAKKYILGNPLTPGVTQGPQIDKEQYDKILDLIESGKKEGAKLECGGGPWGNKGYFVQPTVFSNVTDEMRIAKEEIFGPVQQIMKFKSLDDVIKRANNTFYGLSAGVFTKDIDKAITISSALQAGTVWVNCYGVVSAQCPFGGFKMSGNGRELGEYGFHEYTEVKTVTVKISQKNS
IMPase inh: cell-permeable inhibitors of inositol monophosphatase (IMPase); P97697; CHO-M1 cells, IP1 accumulation, HTRF TR-FRET ratio; inhibition (IP1 accumulation), % at 46.1 µM; 120,000 tested, under 10 active; AID 901; active = well fitted curve in the direction sought with a large enough effect in the signal ratio, not every such curve was filed as active; inconclusive = small, poorly fitted or top-dose-only effect, or a change in a side signal; inactive = no such curve, though single readings can be large or run the other way; the % refers to the signal ratio;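 note: cells stimulated with carbachol in lithium chloride buffer; plate controls were DMSO basal wells for no effect and reference inhibitor wells for full effect; higher means more IMPase inhibition seen as more IP1 and lower FRET ratio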
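Carbachol-driven Gq signalling in CHO-M1 cells (2000/well) generates IP1. Compounds that block IMPase raise IP1 and so reduce the FRET signal from Eu-anti-IP1 and d2-IP1 after a 10 min room-temperature lysis.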
PNC inhibitor: perinucleolar compartment assembly inhibition; PC3M PTB-GFP, PNC prevalence imaging, 16 h; stronger effect = lower value; activity change (PNC), negative = inhibition, % at 10 µM; actives 3.1% (n = 140,000); AID 2417;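 active = readout at or below -70, meaning at least 70% loss of cells showing the perinucleolar compartment, a nuclear body marking cancer cells; inconclusive = readout between -30 and a set limit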;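 note: plate controls were DMSO wells for no effect and camptothecin positive control wells for full effect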
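Read-out is percentage of cells bearing a perinucleolar compartment, from automated 20x imaging of fixed, Hoechst-stained PC3M PTB-GFP cells. Cells were seeded 4 h, then exposed 16 h to compound (23 nl of library stock) in duplicate plates.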
Starred values were filed as active, the others as inactive; ? = inconclusive; nt = no result given; ! = repeats disagree; [ ] = dose if it differs, or a comment. Hits are enriched below; roughly 11% of the tested compounds scored in any of these assays. Unless noted, calls come from the whole dose curve; as a rule, active = well fitted inhibition curve with a large enough effect (not every such curve was filed as active); inconclusive = small, poorly fitted or top-dose-only effect, or another doubt; inactive = no such curve, though single readings can be large or run the other way. Unless noted, % is set by controls: 0 for no effect and ±100 for the full control effect.

SMILES	HPGD block	IMPase Li inh	ALDH1A1 block	IMPase inh	PNC inhibitor
Cc1oc(-c2ccccc2)nc1CSc1nc2c(c(=O)[nH]1)CCC2	4.5µM*	-6%	7%	nt	?
COc1ccc(NC(=O)CSc2nnc3scc(-c4ccc(Cl)cc4)n23)cc1	nt	nt	nt	2	nt
CC(=O)c1cccc(NC(=S)NC(=O)c2ccccc2C)c1	nt	16%	?	nt	nt
O=C(CSc1nc2ccccc2n1-c1ccccc1)Nc1ncc(Cl)cc1Cl	-7%	22%	2%	-8	-107*
CC(C)NC(=O)NC(=O)COC(=O)c1ccccc1F	nt	nt	10%	-11	-115*
CCOC(=O)c1ccccc1NC(=O)c1ccc(NS(C)(=O)=O)cc1	16µM*	21%[38.3 µM]	?	-5	-24
N#CCC(CNc1ncc(C(F)(F)F)cc1Cl)OC(=O)c1cccc(C(F)(F)F)c1 (stereo not given)	?	-9%	-10%	-5	?
CCOc1ccc(NC(=O)CSc2nccn2C)cc1	-9%	2%	4%	-3	-100*
N#C/C(=C\c1ccc(O)c(O)c1)C(=O)c1ccc(O)c(O)c1	7.9µM*	44%	?	?	nt
COc1ccc(OC)c(N=C(N)N=C(N)N)c1	nt	5%	3%	nt	nt
CCOc1ccc2nc(NS(=O)(=O)c3ccc4c(c3)n(C)c(=O)n4C)sc2c1	25µM*	4%[38.3 µM]	?	-1	16
Cc1ccc(Sc2ncnc(N)c2[N+](=O)[O-])cc1	-19%	-1%	0%	-4	-19
COc1cccc(-c2cnc(NCc3cc(Cl)ccc3O)n2C)c1	-26%	1%[38.3 µM]	?	15	12
CCC1=C2CC[C@H]3C(=O)N(C)C(=O)[C@H]3[C@H]2[C@@]2(Cc3ccccc3)C(=NCCc3c[nH]c4ccccc34)OC(=O)N2C1=O	-3%	-2%	-2%	nt	nt
CC[C@@H](C)[C@H](NS(=O)(=O)c1cccc2ccccc12)C(=O)N[C@H](C=O)Cc1c[nH]c2ccccc12	nt	28%	?	nt	nt
O=C(c1ccc(=O)oc1)N1CCCc2ccccc21	?	-4%[38.3 µM]	10µM*	-19	-11
COCC(=O)N(Cc1cc2ccccc2[nH]c1=O)c1ccc(OC)cc1	-20%	-13%[38.3 µM]	32µM*	5	-16
O=C(O)[C@@H]1CCN(Cc2oc(CO)cc(=O)c2O)C1	-8%	-3%	1%[13.5 µM]	nt	nt
O=C(O)/C=C\C(=O)Nc1ccc(F)c(F)c1F	nt	nt	22µM*	nt	nt
COc1ccc(S(=O)(=O)NC2CCCCC2)cc1-n1cnnn1	nt	-2%	1.6µM*	nt	nt
Cc1cc(C)n(-c2cc(N3CCN(C(=O)c4cccc(F)c4)CC3)ccc2[N+](=O)[O-])n1	-13%	0%	4.5µM*	nt	12
Cc1ccc(N2CCN(Cc3nnc(-c4ccccc4F)o3)CC2)c(C)c1	nt	nt	nt	10	nt
COc1cc(C2c3c(oc4ccccc4c3=O)C(=O)N2c2ccccn2)cc(OC)c1OC (stereo not given)	nt	nt	nt	0	nt
CCn1c2ccccc2c2cc(C3C(C#N)=C(N)Oc4n[nH]c(COC)c43)ccc21 (stereo not given)	?	20%[38.3 µM]	1.8µM*	17	?
CC(OC(=O)CCN1C(=O)c2cccc([N+](=O)[O-])c2C1=O)C(=O)Nc1cc(Cl)cc(Cl)c1 (stereo not given)	-19%	4%	-2%	nt	-1
SMILES	HPGD block	IMPase Li inh	ALDH1A1 block	IMPase inh	PNC inhibitor
Oc1ccc(-c2n[nH]c(=S)n2-c2ccc3c(c2)OCCO3)cc1	20µM*	-2%	25µM*	nt	-28
Cc1oc2cc(O)ccc2c(=O)c1N1C(=O)c2ccccc2C1=O	nt	nt	1%	0	38
O=C(NCCc1cccs1)C1CC(c2c(Cl)cccc2Cl)=NO1 (stereo not given)	14µM*	-5%[38.3 µM]	-1%	8	?
CCCC(C)C(=O)OCC(=O)Nc1ccc(Br)cc1 (stereo not given)	nt	-5%	11µM*	nt	nt
Cc1ccc(NC(=O)CCn2cnc3ccccc3c2=O)cc1Cl	-2%	2%	0%	7	-10
COc1cccc(CNc2ccc(N3CCC(C)CC3)cc2)c1OC	-6%	7%	13µM*	nt	-18
Cc1ccc(S(=O)(=O)NCC(=O)OCC(=O)NC(=O)NC2CCCC2)cc1	nt	-6%	-10%	nt	nt
N#Cc1ccc(NC(=S)NC(=O)CCc2ccc(S(=O)(=O)N3CCOCC3)cc2)cc1	nt	9%	16µM*	nt	nt
COc1ccccc1C1=NNC(=NCc2ccccc2)SC1	nt	-3%	?	nt	nt
O=C(c1cnccn1)N1CCC2(CCCN(c3cccc(-c4ccccc4)c3)C2)CC1	-9%	11%	-1%	nt	nt
CCCCCCCCCCC1=C(C)C(=O)C(OC)=C(OC)C1=O	nt	-3%	?	nt	nt
COc1ccc2c(c1OC)C(=O)OC2Nn1cncn1 (stereo not given)	-26%	6%[38.3 µM]	?	3	-94*
O=C(CCCOc1ccccc1)Nc1ccc(S(=O)(=O)N2CCOCC2)cc1	6%	-2%[38.3 µM]	-9%	4	14
Nc1ccc(-c2nc3ccc(-c4nc5ccc(N)cc5[nH]4)cc3[nH]2)cc1	?	10µM*!	?	?	nt
CCOC(=O)C1=C(c2ccccc2)NC(=S)NC1c1cccc([N+](=O)[O-])c1 (stereo not given)	nt	nt	0.89µM*	-4	-20
CCOCCCNC(=O)c1ccc(N2CCOCC2)c(NS(=O)(=O)c2ccc(OC)cc2)c1	nt	-17%	2.5µM*	nt	nt
S=C1NC2=C(CCC/C2=C\c2ccc(Cl)cc2)C(c2ccc(Cl)cc2)N1 (stereo not given)	nt	nt	13µM*	nt	nt
O=C(O)/C=C/C(=O)Nc1ccc2c(c1)NC(=O)CO2	nt	-6%	22µM*	nt	nt
O=[N+]([O-])c1cc(Cl)cc2c1nc(NCCO)c1ccccc12	-12%	-2%	?	nt	nt
CCC(=O)Nc1nc(C)c(C(=O)N2CCCCC2)s1	8.9µM*	-4%[38.3 µM]	?	3	12
COc1ccc(C2SCCN2C(=S)Nc2ccc(Cl)cc2)cc1 (stereo not given)	?	7%	?	5	26
Nc1ccc(N)c(Cl)c1	?	12%	22µM*	nt	nt
COc1ccc2c(CCNC(=O)c3ccco3)c[nH]c2c1	?	-1%[38.3 µM]	-3%	12	-114*
COc1ccc(Cl)cc1NC(=O)c1cc(-c2ccccc2O)n[nH]1	1.4µM*	14%	-13%	nt	33
O=C1CC(c2ccco2)CC(O)=C1C=Nc1cc(Cl)ccc1O (stereo not given)	8.9µM*	-4%[38.3 µM]	?	11	-8
CN(C)S(=O)(=O)c1cccc(NC(=O)CSc2nncn2-c2ccccc2)c1	nt	20%	?	nt	nt
